# In the library only some 27% were active in any assay of this set; here they are far more common.
# CYP2C9 inhib: inhibitors of human CYP2C9. inhibition, % at 5 µM. CYP2C9 Supersomes, luciferin-H conversion, luminescence. P11712. actives 20% (n = 96,000);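 active = blocking of liver enzyme CYP2C9 beyond about 50% at 5 µM, limit read from the data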
# Target sequence (P11712 whole entry, looked up): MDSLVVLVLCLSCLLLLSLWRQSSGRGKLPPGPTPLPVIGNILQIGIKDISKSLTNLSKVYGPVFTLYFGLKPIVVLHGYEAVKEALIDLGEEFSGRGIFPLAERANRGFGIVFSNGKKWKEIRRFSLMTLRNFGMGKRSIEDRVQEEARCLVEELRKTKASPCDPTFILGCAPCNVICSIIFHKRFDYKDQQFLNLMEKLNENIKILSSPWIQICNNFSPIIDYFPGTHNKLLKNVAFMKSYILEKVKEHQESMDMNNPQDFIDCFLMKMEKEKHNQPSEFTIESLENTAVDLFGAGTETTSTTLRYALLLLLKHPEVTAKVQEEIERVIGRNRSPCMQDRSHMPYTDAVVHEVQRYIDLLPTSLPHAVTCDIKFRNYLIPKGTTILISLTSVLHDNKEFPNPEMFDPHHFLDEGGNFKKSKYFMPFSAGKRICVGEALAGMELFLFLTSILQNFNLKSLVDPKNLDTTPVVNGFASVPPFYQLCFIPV
# CYP2C19 activ: increases human CYP2C19 enzyme activity | 96,000 tested, under 10 active | recombinant CYP2C19, luciferin-H EGE luminescence; stronger effect = higher value; 0 = fully inhibited enzyme, 1 = untreated enzyme | activation factor at 5 µM | AID 1025 | P33261;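 active = activation factor of at least 2 at 5 µM in the primary screen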;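 note: 0 = wells with 2.5 mM tranylcypromine and 1 = vehicle-only wells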
# CYP2C9 act: increases human cytochrome P450 2C9 activity | P11712 | recombinant CYP2C9, luciferin-H conversion, luminescence; stronger effect = higher value; factor 1 = untreated enzyme, 0 = blocked | activation factor at 5 µM | actives 1.4% (n = 96,000);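 active = activation factor of 2 or more for CYP2C9 at a 5 µM dose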;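 note: 0 = sulfaphenazole-blocked wells and 1 = vehicle-only wells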
# sEH inhibitor: blocks human soluble epoxide hydrolase activity. P34913. recombinant human sEH enzymatic activity assay. inhibition, % at 2 µM. actives 0.34% (n = 91,000); in the data active = inhibition above about 80%
# sEH activator: activators of human soluble epoxide hydrolase; purified human sEH enzymatic activity, activator screen; activation, % at 2 µM; P34913; actives 0.04% (n = 91,000); in the data active = activation above about 37%
# CYP2C19 inhib: inhibitors of human CYP2C19; P33261; actives 21% (n = 96,000); inhibition, % at 5 µM; CYP2C19 Supersomes, luciferin-H EGE luminescence, 30 min; AID 778;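 active = CYP2C19 inhibition above a set limit at 5 µM in the primary screen, cut at about 50% in these data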;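 note: plate controls were negative control wells for no effect and 2.5 mM tranylcypromine positive control for full effect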
# The depositor's hits bear a star; . = no result shown.
SMILES,CYP2C9 inhib,CYP2C19 activ,CYP2C9 act,sEH inhibitor,sEH activator,CYP2C19 inhib
Cn1c(C(=O)Nc2ccc3c(c2)OCO3)cc2sccc21,23.4,0,0.8,3.1,-2.6,95.5*
O=C(O)Cn1c(-c2cscn2)nc2ccccc21,-16.8,1.2,1.2,-6.3,5.7,-18.4
Cc1ccc(C(=O)NN(C)c2nc3ccccc3nc2C(F)(F)F)cc1,-62.8,0.7,1.6,14.6,-13.7,30.4
Cc1cc(NC(=O)CSc2c3c(nc4ccccc24)CCC3)no1,55.7*,0.5,0.4,-5.3,6.0,54.8*
Nc1nnnn1N=C1CCCCC1,-3.3,0.9,1,-2.4,2.3,5.9
Cc1ccc(-c2csc3nc(C)n(-n4cccc4)c(=O)c23)o1,8.0,0.7,0.9,.,.,29.1
COc1ccc(C(=O)Cc2cc(OC)c(OC)cc2[N+](=O)[O-])c(OC)c1,-37.6,0.9,1.4,-8.0,11.4,14.1
CCc1nc2c(n1O)CCc1nonc1-2,39.9,0.9,0.6,.,.,5.6
CCOc1ccccc1NC(=O)Cn1c(=O)c2ccccc2n(CC)c1=O,.,.,.,3.4,-2.1,.
Cc1nc([N+](=O)[O-])c(Br)n1CC(=O)c1ccc(Cl)cc1,66.0*,0.7,0.3,-10.3,4.2,26.8
CCOCCOC(=O)c1[nH]c2c(c1C)C(=O)CC(c1ccc(N(C)C)cc1)C2 (stereo unspecified),85.2*,0.6,0.1,-5.0,4.7,38.5
CC(C)c1ccc(C2NC(=O)NC3=C2CCc2ccccc23)cc1 (stereo unspecified),21.5,0.7,0.8,15.5,-17.9,26.0
COc1ccc(C2CC(c3ccccc3C)n3nc(N)nc3N2)cc1 (stereo unspecified),7.3,0.4,0.9,.,.,57.0*
CCOC(=O)c1c(C)oc2ccc(OCC(=O)C(C)(C)C)cc12,71.6*,0.3,0.3,7.8,-4.8,65.4*
CCCCc1ccc(NS(=O)(=O)c2cccs2)cc1,58.8*,0.5,0.4,12.7,-11.6,49.3
O=C(Nc1cccnc1)c1cc(-c2cccs2)on1,-2.4,1.1,1,-3.4,3.6,-8.1
CC(C)C(=O)Nc1ccc(NC(=O)c2cccc(F)c2)cn1,-2.2,1,1,6.0,-7.0,2.5
Cc1nc(SCC(C)C)[nH]c(=O)c1Cc1ccccc1,-7.2,0.4,1.1,.,.,58.6*
Cc1nc(CS(=O)c2ccc(Cl)cc2)cc(NCc2ccc(Cl)cc2Cl)n1 (stereo unspecified),96.3*,0.1,0,-13.1,11.5,91.3*
CCCOc1ccc(C2C(C(=O)c3ccco3)=C(O)C(=O)N2CCCn2ccnc2)cc1 (stereo unspecified),60.6*,0.7,0.4,-3.6,5.3,25.2
COc1ccc2c(c1OC)C(=O)OC2CC(=O)c1ccc2c(c1)OCO2 (stereo unspecified),42.0,0.4,0.6,3.7,-1.3,55.7*
O=S(=O)(c1ccccc1)N(CC(O)Cn1c2ccccc2c2ccccc21)c1ccccc1 (stereo unspecified),78.6*,0.5,0.2,2.0,1.1,49.8
CCCn1c2c(c(O)c(C(=O)Nc3ccccn3)c1=O)CCCC2,-11.9,1.2,1.1,.,.,-16.3
Cn1c(SCc2ccccc2)nnc1-c1cccs1,-7.9,0.6,1.1,6.5,-5.5,40.8
O=C(Cn1nnc(-c2ccccc2F)n1)Nc1cccc2ncccc12,28.6,0.4,0.7,5.2,-1.4,62.8*
SMILES,CYP2C9 inhib,CYP2C19 activ,CYP2C9 act,sEH inhibitor,sEH activator,CYP2C19 inhib
C/C=C(\C)CN1CCN(c2ccc(C)cc2)CC1,-1.3,0.1,1,2.1,0.3,85.9*
Cc1ccc(-n2c(C)cc(C)c(C#N)c2=O)cc1Cl,8.1,0.9,0.9,9.8,-8.0,11.9
CCOC(=O)c1cc2c(C)n(-c3ccc(N(C)C)cc3)c(C)c2cc(C(=O)OCC)c1=O,32.8,0.5,0.7,-4.0,4.2,50.4*
COc1cc(S(=O)(=O)N2CCOCC2)ccc1NC(=O)CSc1nnc(N)s1,46.8,0.9,0.5,1.0,-0.5,13.3
O=C(CCS(=O)(=O)Cc1ccc(Cl)cc1)NCCCN1CCOCC1,-3.0,0.5,1,-6.8,5.6,45.1
CCc1cc(C)cc(OCCNC(=O)c2cncc(Br)c2)c1,23.1,0.3,0.8,7.0,-5.8,71.6*
CCOc1ccc2nc(SCC(=O)Nc3cc4c(cc3C(C)=O)OCO4)[nH]c2c1,72.1*,0.4,0.3,-1.1,5.4,61.2*
CCOc1ccc(C(F)(F)F)cc1NC(=O)c1ccc(OC)c([N+](=O)[O-])c1,-5.2,1,1.1,-2.0,2.7,-0.6
Cc1cc(-c2ccccc2)nc(N(C)NC(=O)c2cccc(C(F)(F)F)c2)c1S(C)(=O)=O,12.6,0.8,0.9,3.0,-2.9,15.4
O=C(CCSc1ccccc1)N1CCN(C(=O)c2ccco2)CC1,20.1,0.7,0.8,8.2,-5.2,25.4
CCOc1cccc(N(C(=O)Cc2cccs2)C(C(=O)NC2CCCCC2)c2cccn2C)c1 (stereo unspecified),.,.,.,1.9,-1.9,.
Cc1ccccc1NC(=O)CSc1nc(N)c(C#N)c(-c2cccs2)c1C#N,52.6*,0.4,0.5,30.7,-27.1,61.5*
COCC(=O)N(Cc1nc2ccccc2c(=O)[nH]1)Cc1cccs1,52.2*,0.6,0.5,10.4,-11.7,42.0
COc1ccc(OC)c(C(=O)CSc2nnc(-c3cccs3)n2C)c1,31.9,0,0.7,7.4,-5.0,97.3*
OC(CN1c2ccccc2Sc2ccccc21)Cn1nnc2ccccc21 (stereo unspecified),99.5*,0,0,6.1,-7.9,99.6*
Cc1ccc(C(=O)N2CCN(c3ccc(NC(=S)NC(=O)Cc4ccccc4)cc3)CC2)cc1,51.6*,0.7,0.5,9.0,-7.4,29.6
CCOC(=O)c1oc2ccc(S(=O)(=O)n3nc(-c4ccccc4)cc3N)cc2c1C,97.7*,0.7,0,-4.6,3.5,31.0
CCSc1nnc(N2C(=O)CC(c3ccsc3)C3=C2CC(C)(C)CC3=O)s1 (stereo unspecified),14.3,0.6,0.9,9.4,-10.2,39.5
CC(C)(C)c1ccc(C(=O)Nc2ccccc2NC(=O)c2ccco2)cc1,.,.,.,3.3,2.3,.
Cc1noc(C)c1C(=O)N1CCN(C(=O)c2sc3cc(Cl)ccc3c2Cl)CC1,43.1,0.6,0.6,-6.1,6.4,35.2
c1ccc2c(c1)oc1c(NCc3ccc4c(c3)OCO4)ncnc12,84.8*,0.3,0.2,.,.,69.7*
CCOC(=O)c1sc2ccccc2c1OC(=O)c1ccccc1,90.3*,0.2,0.1,3.8,-1.2,84.9*
O=C(CSc1nc(C2CC2)nc2ccccc12)NCc1ccc2c(c1)OCO2,88.2*,0.5,0.1,11.1,-9.6,46.8
COc1cccc2c(=O)n(CC(=O)NC3CCCCC3)ccc12,-117.7,0.7,2.2*,8.7,-9.8,27.7
CCC(=O)Nc1nnc(-c2ccncc2)s1,38.0,0.2,0.6,8.1,-8.4,75.3*
O=C(Cc1cccs1)Nc1nc(-c2ccccc2)cs1,60.7*,0.5,0.4,10.3,-10.7,50.7*
CCCCC(=O)Nc1ccc(N2CCN(S(C)(=O)=O)CC2)cc1,4.9,1,1,15.8,-13.7,2.2

# Screening data deposited in PubChem BioAssay by several laboratories.
